IL1B NFkB pot: enhances IL-1B driven NFkB nuclear translocation; HUVEC IL-1B NFkB p65 nuclear translocation imaging; activation, % at 2 µM; 94,000 tested, 0.3% active; AID 819;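 active = activation above 40%, about the mean plus 3 SD, also judged a hit on visual image review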;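 also: percent activation is computed from the nuclear over cytoplasmic p65 intensity ratio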
Cav3 T inh: human Cav3.2 channel inhibition, primary screen; O95180; Cav3.2-expressing cells, Fluo-4 calcium fluorescence FDSS; active compounds read low; B-score at 10 µM; 100,000 tested, 4% active;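 active = single-dose well whose peak fluorescence ratio is a statistical outlier from its plate by either plate-standardised score or position-corrected B-score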
IL1B cytotox: HUVEC cytotoxicity counter-screen, IL-1B stimulated | 94,000 tested, 0.41% active | cell count reduction, % at 2 µM | HUVEC cell count loss, Hoechst imaging;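 active = cell count reduction more than 3 SD above the screen-wide mean, cut at about 70% in these data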;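 also: normalized per plate to untreated control cells as the no-loss baseline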
NFkB transloc inh: blocks IL-1B driven NFkB nuclear translocation in HUVEC cells. HUVEC IL-1B NFkB p65 nuclear translocation imaging. 94,000 tested, 0.43% active. inhibition, % at 2 µM;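 active = inhibition above about 30% together with a positive call from visual inspection of the well image, limit read from the data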;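 also: nuclear over cytoplasmic p65 intensity ratio measured by imaging; 0% = IL-1B stimulated DMSO wells and 100% = unstimulated DMSO wells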
sEH inh: inhibitors of human soluble epoxide hydrolase; 91,000 tested, 0.34% active; inhibition, % at 2 µM; recombinant human sEH enzymatic activity assay; in the data active = inhibition above about 80%
Target sequence (P34913 whole entry, looked up): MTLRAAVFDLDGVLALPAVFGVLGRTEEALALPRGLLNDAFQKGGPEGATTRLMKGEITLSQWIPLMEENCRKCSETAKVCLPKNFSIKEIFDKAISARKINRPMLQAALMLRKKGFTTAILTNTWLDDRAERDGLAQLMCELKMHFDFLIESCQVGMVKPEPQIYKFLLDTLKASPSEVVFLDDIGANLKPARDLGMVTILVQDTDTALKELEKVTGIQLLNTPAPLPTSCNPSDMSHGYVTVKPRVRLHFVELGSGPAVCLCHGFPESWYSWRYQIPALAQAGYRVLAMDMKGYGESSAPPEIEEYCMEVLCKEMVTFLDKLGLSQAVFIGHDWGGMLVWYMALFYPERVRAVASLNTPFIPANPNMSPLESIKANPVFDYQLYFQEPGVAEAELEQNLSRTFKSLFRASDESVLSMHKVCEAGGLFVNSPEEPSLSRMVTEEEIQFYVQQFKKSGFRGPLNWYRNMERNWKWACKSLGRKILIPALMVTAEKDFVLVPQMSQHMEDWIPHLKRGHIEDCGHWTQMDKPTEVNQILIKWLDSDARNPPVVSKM
sEH activator: increases human soluble epoxide hydrolase activity | P34913 | 91,000 tested, 0.04% active | activation, % at 2 µM | purified human sEH enzymatic activity, activator screen; in the data active = activation above about 37%
The depositor's hits bear a star; u = inconclusive; x = not tested or not shown. Sampled rows, rich in hits. Any-hit rate of the full collection: about 4.6%.

SMILES | IL1B NFkB pot | Cav3 T inh | IL1B cytotox | NFkB transloc inh | sEH inh | sEH activator
CNc1oc(-c2ccc(C)cc2)nc1P(=O)(c1ccccc1)c1ccccc1 | -8.6 | -4.32* | -40.3 | 8.6 | -3.0 | 3.7
CC(C)CCNC(=O)Cn1c2c(c(-c3ccccc3Cl)cc1=O)CCC2 | -2.4 | -1.58 | -1.0 | 2.4 | 6.6 | -4.5
Cc1ccc(C)c(C(=O)N(Cc2nc(-c3ccc(Cl)cc3)no2)C(C)C)c1 | 21.8 | x | -25.9 | -21.8 | 5.3 | -6.0
COc1ccc2[nH]cc(C(=O)CN3CCN(C/C=C/c4ccccc4)CC3)c2c1 | -36.3 | -2.49 | 4.4 | 36.3* | 3.3 | -5.0
O=C(c1cccc(F)c1)N1CCN(CC2CC3C=CC2C3)CC1 (centres undefined) | 13.3 | -0.525 | -15.9 | -13.3 | 6.7 | -7.1
O=C(NCCO)c1ccc2[nH]c3c(c2c1)CCCC3 | 1.5 | 0.756 | -33.3 | -1.5 | 9.5 | -8.0
CSc1n[nH]c(-c2sccc2OCc2ccc(C)cc2)n1 | 3.0 | -3.74* | -37.1 | -3.0 | -6.3 | 7.3
CC(C)(C)NS(=O)(=O)c1ccc2nc(NC(=O)Cc3cccs3)sc2c1 | 27.7 | -4.21* | -46.4 | -27.7 | 45.8 | -43.0
COc1cccc(C(=O)N(Cc2nc(-c3ccc(C)cc3)no2)C(C)C)c1 | u | -0.128 | -42.1 | -44.1 | 9.0 | -4.3
CCn1nc(C(=O)Nc2cccc3ccccc23)c(Cl)c1Cl | 3.4 | -5.71* | -26.0 | -3.4 | -12.7 | 14.0
Cc1cccc(-n2c(C)cc(/C=N/NC(=O)c3cccc([N+](=O)[O-])c3C)c2C)c1 | -19.0 | -3.7* | -9.1 | 19.0 | 16.7 | -15.1
Oc1c(/C=N/c2ncn[nH]2)ccc2ccccc12 | 47.4* | -0.509 | 16.9 | -47.4 | 4.1 | -3.9
C/C(CCC12CC3CC(CC(C3)C1)C2)=N\NC(N)=S | -8.8 | -1.49 | -5.7 | 8.8 | -17.8 | 11.2
Cc1ccc(-n2nnnc2SCC(=O)Nc2sc(C)c(C)c2C#N)cc1C | -7.2 | 0.296 | -20.0 | 7.2 | 4.1 | -1.4
O=C(NCC1CCCO1)C1CC(=O)N(C2CCCCCC2)C1 (centres undefined) | 10.5 | 0.417 | -12.5 | -10.5 | 11.1 | -9.2
CO[C@H]1C=CO[C@@]2(C)Oc3c(C)c(O)c4c(O)c(c5c(c4c3C2=O)NC2(CCN(CC(C)C)CC2)N=5)=NC(=O)C(C)=CC=C[C@H](C)[C@H](O)[C@@H](C)[C@@H](O)[C@@H](C)[C@H](OC(C)=O)[C@@H]1C | x | -0.0406 | x | x | x | x
Cn1cccc1Cc1nnc(SCC(=O)Nc2ccc3c(c2)OCCO3)n1-c1ccc(F)cc1 | x | -7.71* | x | x | x | x
O=C(c1cn(-c2ccccc2)nc1-c1cccs1)N1CCN(c2ccccn2)CC1 | 10.7 | -6.2* | -11.4 | -10.7 | -5.8 | 4.5
Cc1cccc(-c2noc(CN(C(=O)c3c(-c4ccccc4Cl)noc3C)C(C)C)n2)c1 | 8.9 | -5.04* | 20.1 | -8.9 | x | x
O=C(COC(=O)CC12CC3CC(CC(C3)C1)C2)Nc1ncc(Cl)cc1Cl | 0.2 | -5.87* | -6.5 | -0.2 | -3.0 | 3.0
C=CCc1ccc(OCCOCCNCCCC)c(OC)c1 | -4.2 | -0.54 | 6.9 | 4.2 | -6.8 | 5.0
CC1CCCCN1c1cc(C#N)c(C#N)cc1[N+](=O)[O-] (centres undefined) | 8.7 | 0.212 | -22.4 | -8.7 | 7.5 | -5.3
CC(NC(=O)c1cccc(Cn2cc([N+](=O)[O-])cn2)c1)c1ccc(C(C)(C)C)cc1 (centres undefined) | 6.3 | -4.34* | -10.3 | -6.3 | 8.6 | -7.2
CC(=O)Nc1ccc(S(=O)(=O)NCCN2CCOCC2)cc1 | x | -1.59 | x | x | x | x
CC(C)OCCCNC(=O)CCN1C(=O)COc2ccccc21 | x | 0.679 | x | x | x | x
SMILES | IL1B NFkB pot | Cav3 T inh | IL1B cytotox | NFkB transloc inh | sEH inh | sEH activator
CC(NC(=O)CCSc1nc(-c2ccco2)cc(C(F)(F)F)n1)c1ccccc1 (centres undefined) | -12.7 | -5.96* | -31.3 | 12.7 | 18.4 | -15.6
Cc1sc2nc(SCC(=O)NCc3ccco3)n(-c3ccccc3)c(=O)c2c1C | 8.1 | -0.109 | -22.7 | -8.1 | 13.6 | -13.5
O=C(c1ccccc1C(=O)N1CCN(c2ccc(F)cc2)CC1)N1CCN(c2ccc(F)cc2)CC1 | 18.8 | -4.11* | -14.4 | -18.8 | 7.5 | -10.6
COc1ccccc1-c1cc(C(=O)N/N=C/C=C/c2ccccc2[N+](=O)[O-])c2ccccc2n1 | 41.9* | -4.07* | -2.1 | -41.9 | 3.5 | -0.4
CC(C)CC(=O)O/N=C1\C(=O)N(c2ccccc2)c2ccccc21 | -5.1 | 0.191 | -30.9 | 5.1 | -7.0 | 9.4
Cc1ccc(Cl)cc1N1CCN(C(=O)C2CCN(c3nnc(-n4cccc4)s3)CC2)CC1 | x | -8.22* | x | x | x | x
Cc1ccc(C2CC2C(=O)NNC(=S)Nc2ccc(Cl)cc2)cc1 (centres undefined) | 5.8 | -10.1* | -23.7 | -5.8 | 11.5 | -6.7
CC(C)COc1ccc(CSCCNC(=S)Nc2ccccc2)cc1 | 2.8 | -4.1* | -1.2 | -2.8 | 8.0 | -5.1
CCCCOCCCNc1ncnc2c1[nH]c1ccccc12 | -20.7 | -4.68* | -170.1 | 20.7 | 1.6 | -2.5
O=C(Nc1cccc(C(F)(F)F)c1)c1ccc2nc(-c3ccco3)c(-c3ccco3)nc2c1 | 10.6 | -4.77* | -9.3 | -10.6 | 5.7 | -5.0
Nc1c(C(=O)Nc2ccc3c(c2)OCCO3)nnn1CCc1ccccc1 | 24.5 | -1.14 | 0.5 | -24.5 | x | x
Cc1ccc(C(C(=O)NC2CCCC2)N(Cc2ccc3c(c2)OCO3)C(=O)Cc2cccs2)cc1 (centres undefined) | -5.2 | -0.228 | 23.6 | 5.3 | 1.9 | 3.2
O=C(CC1NC2CCCCC2NC1=O)Nc1ccc2c(c1)OCO2 (centres undefined) | 8.2 | 0.775 | -116.7 | -8.2 | -1.0 | -4.3
CCOC(=O)C1=C(C)N=C2SC(C)C(=O)N2C1c1ccc(OC(C)=O)c(OC)c1 (centres undefined) | 9.2 | -1.97 | 5.3 | -9.2 | -4.1 | 2.4
CCc1nnc(NC(=O)CSc2nnc(Cc3ccccc3)n2-c2ccccc2)s1 | 12.2 | -4.52* | -104.3 | -12.2 | -10.1 | 11.7
Cc1cccc(-c2noc(CN(C(=O)c3ccc(Br)o3)C(C)C)n2)c1 | -5.8 | -4.71* | -29.9 | 5.8 | 14.0 | -11.4
CN1CCN(c2nc(N3CCN(c4ccccc4)CC3)ncc2F)CC1 | 10.9 | -0.0315 | -11.7 | -10.9 | 4.4 | 0.7
Brc1ccc(C2Nc3cccc4cccc(c34)N2)o1 | 31.6 | -5.4* | -24.9 | -31.6 | 3.4 | 0.6
CCN(CC)S(=O)(=O)c1cccc(C(=O)N[C@H](C(=O)OCC(N)=O)C(C)C)c1 | -34.2 | 0.395 | 26.0 | 34.2* | 12.1 | -10.9
Cc1oc(-c2ccccc2)nc1Cn1cccc1C1=NC(c2ccccc2)CO1 (centres undefined) | 2.5 | -5.64* | -33.3 | -2.5 | x | x
COC(=O)Cc1nnc(NC(=O)c2ccccc2)s1 | -1.2 | -0.0477 | -14.3 | 1.3 | 7.3 | -8.3
O=C(CCSc1nc(-c2ccco2)cc(C(F)(F)F)n1)NCc1cccs1 | 47.0* | -1.69 | -40.3 | -47.0 | 37.6 | -34.0
COc1cc2c(cc1NS(=O)(=O)N1CCCC1)oc1ccccc12 | 5.3 | -5.58* | -9.8 | -5.3 | -10.0 | 7.8
O=c1c2c(nc3cc(-c4ccccc4)[nH]n13)CCC2 | 20.1 | 0.824 | -13.4 | -20.1 | x | x
CCc1nnc(NC(=O)c2cccnc2)s1 | 147.3* | 0.15 | 7.9 | -147.3 | -4.7 | -1.1

Assay outcomes as filed in PubChem.
